# In PubChem BioAssay (EPA / NIEHS):
# Results filed as inconclusive are left out. The source made the active and inactive calls. Rule for the calls: active = hit-call score of the fitted dose curve at least 0.9, where 1 is the maximum; inconclusive = response in the unintended direction; inactive = score below 0.9.
# Columns and labels:
# [1] = TOX21_p53_BLA_p2_viability: Viability Assessment in the Tox21 HCT-116 p53 Agonism Beta-lactamase Assay, Phase 2 (AID 2283591);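 note: compound exposure lasted 16 h at 37 °C; actives lower the ATP signal meaning cytotoxicity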
# In short: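 HCT116 p53-bla cells, 4000/well, dosed after 5 h plating (217-fold dilution of DMSO stocks) and incubated 16 h at 37C. Viability taken as cellular ATP by CellTiter-Glo luminescence after 30 min RT; signal loss marks cytotoxicity.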
# [2] = target: Cellular tumor antigen p53 (Homo sapiens) (UniProt P04637); assay: TOX21_p53_BLA_p2_ratio: Tox21 HCT-116 p53 Agonism Beta-lactamase Assay, Ratio, Phase 2 (AID 2283592)
# Cellular tumor antigen p53 (Homo sapiens), sequence (P04637 whole entry, looked up): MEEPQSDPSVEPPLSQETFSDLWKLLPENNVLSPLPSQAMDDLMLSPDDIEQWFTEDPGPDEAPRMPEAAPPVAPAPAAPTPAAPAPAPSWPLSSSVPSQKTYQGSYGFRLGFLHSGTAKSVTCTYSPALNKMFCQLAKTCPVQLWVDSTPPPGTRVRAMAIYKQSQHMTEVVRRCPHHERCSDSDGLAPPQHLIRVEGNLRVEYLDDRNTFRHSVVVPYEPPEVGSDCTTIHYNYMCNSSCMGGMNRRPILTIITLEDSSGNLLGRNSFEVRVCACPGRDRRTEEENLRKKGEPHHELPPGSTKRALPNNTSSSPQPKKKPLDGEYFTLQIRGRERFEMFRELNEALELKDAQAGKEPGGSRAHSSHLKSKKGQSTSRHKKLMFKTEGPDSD
# In short: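 Human colon HCT116 cells with an inducible p53 beta-lactamase reporter are exposed to test chemicals for 16 h at 37C. Reporter induction is read as the 460/530 nm emission ratio after CCF4-AM loading, normalized to DMSO.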
# [3] = TOX21_p53_BLA_p3_viability: Viability Assessment in the Tox21 HCT-116 p53 Agonism Beta-lactamase Assay, Phase 3 (AID 2283593);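 note: cells exposed to compound for 16 h before reading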
# In short: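 HCT116 cells, 4000/well, dosed 5 h after plating by pin transfer (217-fold dilution from DMSO stock) and incubated 16 h at 37C, 5% CO2. Viability read as ATP luminescence with CellTiter-Glo after 30 min at room temperature.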
# [4] = target: Cellular tumor antigen p53 (Homo sapiens) (UniProt P04637); assay: TOX21_p53_BLA_p3_ratio: Tox21 HCT-116 p53 Agonism Beta-lactamase Assay, Ratio, Phase 3 (AID 2283596)
# In short: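 HCT116 p53-bla cells (4000/well) given compound in DMSO (217-fold dilution) after 5 h, incubated 16 h at 37C. CCF4-AM substrate 2 h at room temperature; 460/530 nm emission ratio, gain fitted against DMSO.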
# [5] = TOX21_p53_BLA_p4_viability: Viability Assessment in the Tox21 HCT-116 p53 Agonism Beta-lactamase Assay, Phase 4 (AID 2283597);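 note: hits lower the luminescence signal meaning cytotoxicity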
# In short: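 Luminescent ATP readout (CellTiter-Glo, 30 min, room temperature) in the same wells as the p53 bla ratio. HCT116 cells were treated for 16 h at 37C with DMSO-dissolved compounds.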
# [6] = TOX21_p53_BLA_p5_viability: Viability Assessment in the Tox21 HCT-116 p53 Agonism Beta-lactamase Assay, Phase 5 (AID 2283600)
# In short: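 Seeded cells (4000/well) settle 5 h before compound addition. Plates then incubate 16 h at 37C, receive FRET substrate for 2 h, and finally CellTiter-Glo, with luminescence measured after a 30 min room-temperature incubation.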
# [7] = target: Cellular tumor antigen p53 (Homo sapiens) (UniProt P04637); assay: TOX21_p53_BLA_p4_ratio: Tox21 HCT-116 p53 Agonism Beta-lactamase Assay, Ratio, Phase 4 (AID 2283601)
# In short: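 HCT-116 p53 beta-lactamase reporter cells (4000/well) preincubated 5 h, then compound (217-fold dilution of DMSO stock) for 16 h at 37C. CCF4-AM substrate added 2 h at room temperature; 460/530 nm emission ratio fitted upward versus DMSO.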
# [8] = ACEA_ER_AUC_viability: ACEA Biosciences xCELLigence Real-Time Cell Analysis on Estrogen Receptor Agonism for Viability (AID 2283782);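 note: continuous compound exposure with impedance area under curve over 80 h; hit means loss of impedance signal meaning reduced cell growth or viability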
# In short: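 T47D cells preconditioned in phenol red-free RPMI with charcoal-stripped FBS, then dosed with 8-point 1:4 series from 100 uM (up to 0.5% DMSO). Impedance monitored up to ~80 h; area-under-curve loss versus DMSO taken as viability.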
# PGR (gene 5241) [9] = target: PGR (gene 5241) (UniProt P06401); assay: TOX21_PR_BLA_Followup_Antagonist_ratio: Tox21 HEK293 Progesterone Receptor (PR) Antagonism Beta-lactamase Follow-Up Assay, Ratio (AID 2283934)
# PGR (gene 5241), sequence (P06401 whole entry, looked up): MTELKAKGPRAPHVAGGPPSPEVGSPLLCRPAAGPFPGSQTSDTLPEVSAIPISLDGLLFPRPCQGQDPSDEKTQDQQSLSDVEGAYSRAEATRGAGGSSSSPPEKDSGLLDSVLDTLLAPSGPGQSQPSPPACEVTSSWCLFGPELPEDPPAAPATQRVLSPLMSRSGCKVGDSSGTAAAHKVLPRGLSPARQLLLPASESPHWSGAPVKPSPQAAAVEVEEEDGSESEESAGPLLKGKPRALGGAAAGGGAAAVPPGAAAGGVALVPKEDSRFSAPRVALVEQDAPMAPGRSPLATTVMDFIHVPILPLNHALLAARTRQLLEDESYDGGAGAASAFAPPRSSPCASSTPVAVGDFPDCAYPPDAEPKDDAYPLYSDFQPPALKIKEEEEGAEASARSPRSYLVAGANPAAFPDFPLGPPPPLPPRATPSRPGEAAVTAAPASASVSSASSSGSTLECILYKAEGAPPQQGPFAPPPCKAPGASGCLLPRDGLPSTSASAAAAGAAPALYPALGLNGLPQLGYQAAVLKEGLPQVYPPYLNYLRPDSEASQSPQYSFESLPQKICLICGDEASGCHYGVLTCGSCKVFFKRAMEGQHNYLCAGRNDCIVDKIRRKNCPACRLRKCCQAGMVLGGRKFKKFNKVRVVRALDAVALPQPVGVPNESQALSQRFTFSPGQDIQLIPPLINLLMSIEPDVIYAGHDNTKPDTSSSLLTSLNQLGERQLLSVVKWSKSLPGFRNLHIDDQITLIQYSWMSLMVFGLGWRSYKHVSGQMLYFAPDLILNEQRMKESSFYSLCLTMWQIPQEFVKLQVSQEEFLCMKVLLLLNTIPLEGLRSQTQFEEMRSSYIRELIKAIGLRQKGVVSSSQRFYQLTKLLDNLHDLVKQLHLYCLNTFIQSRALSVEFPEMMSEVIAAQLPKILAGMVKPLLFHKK
# In short: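 PR-UAS-bla HEK293T cells in medium with 2% charcoal-stripped FBS were treated with compounds plus 1 nM (final) promegestone (R5020) for 16 hr at 37C. LiveBLAzer B/G FRET substrate was then added for 2 h at room temperature; signal is cleaved/uncleaved substrate ratio versus DMSO.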
# [10] = TOX21_PR_BLA_Followup_Agonist_viability: Viability Assessment in the Tox21 HEK293 Progesterone Receptor (PR) Agonism Beta-lactamase Follow-Up Assay (AID 2283935);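 note: signal loss means lower viability so actives are cytotoxic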
# In short: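 PR-UAS-bla HEK293T cells in 2% charcoal-stripped FBS medium, compound added after 6 hr plating, 16 hr at 37C/5% CO2. After bla FRET read, CellTiter-Glo added; luminescence read after 30 min at room temperature; signal loss marks cytotoxicity.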
# [11] = TOX21_PR_BLA_Followup_Antagonist_viability: Viability Assessment in the Tox21 HEK293 Progesterone Receptor (PR) Antagonism Beta-lactamase Follow-Up Assay (AID 2283936);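 note: hits lower the luminescence signal meaning cytotoxicity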
# In short: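 PR-UAS-bla HEK293T cells (3,000/well, 2% charcoal-stripped FBS) given compound plus R5020 agonist, 16 h at 37C. CellTiter-Glo added after bla read, 30 min at room temperature; luminescence loss indicates cytotoxicity.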
# PGR (gene 5241) [12] = target: PGR (gene 5241) (UniProt P06401); assay: TOX21_PR_LUC_Followup_Antagonist: Tox21 HEK293 Progesterone Receptor (PR) Antagonism Luciferase Follow-Up Assay (AID 2283938);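 note: curve fitted upward as signal gain over DMSO baseline despite antagonist label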
# In short: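 Luciferase reporter in HEK293-PR-A-luc cells: 16 h compound treatment at 37C, ONE-Glo luminescence detection, DMSO as negative control and baseline.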
# [13] = TOX21_PR_LUC_Followup_Antagonist_viability: Viability Assessment in the Tox21 HEK293 Progesterone Receptor (PR) Antagonism Luciferase Follow-Up Assay (AID 2283940)
# In short: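 HEK293-PR-A-luc cells, precultured 5 days in assay medium with 10% charcoal-stripped FBS, were seeded at 3,000 cells/well, treated with compounds in DMSO for 16 h at 37C, and viability was read as cellular ATP by CellTiter-Glo luminescence.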
# [14] = TOX21_PR_LUC_Followup_Agonist_viability: Viability Assessment in the Tox21 HEK293 Progesterone Receptor (PR) Agonism Luciferase Follow-Up Assay (AID 2283941);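 note: loss of signal means cytotoxicity so actives lower viability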
# In short: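 HEK293-PR-A-luc cells, pre-cultured 5 days in 10% charcoal-stripped FBS, were seeded at 3,000 cells/well, rested 5 h at 37C, then given compound in DMSO for 16 h at 37C. Cellular ATP was read by CellTiter-Glo luminescence; signal loss indicates cytotoxicity.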
smiles,measurement,setting,value
Cc1ccc2c(n1)Oc1ccc(C(C)C(=O)OCC(=O)N(C)C)cc1C2 (centres undefined),outcome,[1],inactive
same,outcome,[2],inactive
same,outcome,[3],inactive
same,outcome,[4],inactive
same,outcome,[5],inactive
same,outcome,[6],inactive
Cc1cccc(C)c1NC(=O)c1ccccc1C(=O)O,outcome,[1],inactive
same,outcome,[2],inactive
same,outcome,[3],inactive
same,outcome,[4],inactive
same,outcome,[5],inactive
same,outcome,[6],inactive
same,outcome,[7],inactive
OC(CCN1CCCC1)(c1ccccc1)C1CCCCC1 (centres undefined),outcome,[1],inactive
same,outcome,[2],inactive
same,outcome,[3],inactive
same,outcome,[4],inactive
same,outcome,[5],inactive
same,outcome,[6],inactive
same,outcome,[7],inactive
COc1cc(C)nc(-n2nc(C)cc2OC)n1,outcome,[1],inactive
same,outcome,[2],inactive
same,outcome,[3],inactive
same,outcome,[4],inactive
same,outcome,[5],inactive
same,outcome,[6],inactive
CCN(CC)c1ccc2c(-c3ccc(S(=O)(=O)O)cc3S(=O)(=O)[O-])c3ccc(=[N+](CC)CC)cc-3oc2c1,outcome,[1],inactive
same,outcome,[2],inactive
same,outcome,[3],inactive
same,outcome,[4],inactive
same,outcome,[5],inactive
same,outcome,[6],inactive
same,outcome,[7],inactive
CC1(C)CC(N)CC(C)(C)N1,outcome,[1],inactive
same,outcome,[2],inactive
same,outcome,[3],inactive
same,outcome,[4],inactive
same,outcome,[5],inactive
same,outcome,[6],inactive
same,outcome,[7],inactive
same,outcome,[8],inactive
C[CH2][Ge]([Cl])([CH2]C)[CH2]C,outcome,[1],inactive
same,outcome,[2],inactive
same,outcome,[3],inactive
same,outcome,[4],inactive
same,outcome,[5],inactive
same,outcome,[6],inactive
CC/C=C\C/C=C\C/C=C\C/C=C\C/C=C\CCCC(=O)O,outcome,[1],inactive
same,outcome,[2],inactive
same,outcome,[3],inactive
same,outcome,[4],inactive
same,outcome,[5],inactive
same,outcome,[6],inactive
same,outcome,[7],inactive
OCCCNc1ccccc1,outcome,[1],inactive
same,outcome,[2],inactive
same,outcome,[3],inactive
same,outcome,[4],inactive
same,outcome,[5],inactive
same,outcome,[6],inactive
same,outcome,[7],inactive
CC(C)(C(=O)O)c1ccc(C(O)CCCN2CCC(C(O)(c3ccccc3)c3ccccc3)CC2)cc1 (centres undefined),outcome,[1],inactive
same,outcome,[2],inactive
same,outcome,[3],inactive
same,outcome,[4],inactive
same,outcome,[5],inactive
same,outcome,[6],inactive
same,outcome,[7],inactive
Nc1ccc(N=Nc2ccccc2)c(N)c1,outcome,[1],inactive
same,outcome,[2],inactive
same,outcome,[3],inactive
same,outcome,[4],inactive
same,outcome,[5],inactive
same,outcome,[6],inactive
same,outcome,[7],inactive
CC(C[N+](C)(C)C)OC(N)=O (centres undefined),outcome,[1],inactive
same,outcome,[2],inactive
same,outcome,[3],inactive
same,outcome,[4],inactive
same,outcome,[5],inactive
same,outcome,[6],inactive
O=C[C@H](O)[C@@H](O)[C@@H](O)[C@H](O)CO,outcome,[1],inactive
same,outcome,[2],inactive
same,outcome,[3],inactive
same,outcome,[4],inactive
same,outcome,[5],inactive
same,outcome,[6],inactive
same,outcome,[7],inactive
CCCCOc1ccc(C(=O)CCN2CCCCC2)cc1,outcome,[1],inactive
same,outcome,[2],inactive
same,outcome,[3],inactive
same,outcome,[4],inactive
same,AC50,[5],6.37 µM (active)
same,outcome,[6],inactive
same,outcome,[7],inactive
CC1(C)S[C@@H]2[C@H](NC(=O)[C@H](N)c3ccccc3)C(=O)N2[C@H]1C(=O)OCOC(=O)[C@@H]1N2C(=O)C[C@H]2S(=O)(=O)C1(C)C,outcome,[1],inactive
same,outcome,[2],inactive
same,outcome,[3],inactive
same,outcome,[4],inactive
same,outcome,[5],inactive
same,outcome,[6],inactive
same,outcome,[7],inactive
CC(=O)OC(C)OC(=O)C(C)c1ccc(-c2ccccc2)c(F)c1 (centres undefined),outcome,[1],inactive
same,outcome,[2],inactive
same,outcome,[3],inactive
same,outcome,[4],inactive
same,outcome,[5],inactive
same,outcome,[6],inactive
same,outcome,[7],inactive
CO[C@H]1/C=C/O[C@@]2(C)Oc3c(C)c(O)c4c(O)c(c5c(c4c3C2=O)=NC2(CCN(CC(C)C)CC2)N=5)NC(=O)/C(C)=C\C=C\[C@H](C)[C@H](O)[C@@H](C)[C@@H](O)[C@@H](C)[C@H](OC(C)=O)[C@@H]1C,outcome,[1],inactive
same,outcome,[2],inactive
same,outcome,[3],inactive
same,outcome,[4],inactive
same,outcome,[5],inactive
same,outcome,[6],inactive
same,outcome,[7],inactive
C[Si](NC1CCCCC1)(NC1CCCCC1)NC1CCCCC1,outcome,[1],inactive
same,outcome,[2],inactive
same,outcome,[3],inactive
same,outcome,[4],inactive
same,AC50,[5],88.8 µM (active)
same,outcome,[6],inactive
same,outcome,[7],inactive
O=C(O)CCCCCC(=O)O,outcome,[1],inactive
same,outcome,[2],inactive
same,outcome,[3],inactive
same,outcome,[4],inactive
same,outcome,[5],inactive
same,outcome,[6],inactive
same,outcome,[7],inactive
CN(C1CCCCC1)S(=O)(=O)c1ccccc1N,outcome,[1],inactive
same,outcome,[2],inactive
same,outcome,[3],inactive
same,outcome,[4],inactive
same,outcome,[5],inactive
same,outcome,[6],inactive
same,outcome,[7],inactive
same,AC50,PGR (gene 5241) [9],25.7 µM (active)
same,outcome,[10],inactive
same,outcome,[11],inactive
same,AC50,PGR (gene 5241) [12],24.2 µM (active)
same,outcome,[13],inactive
same,outcome,[14],inactive
CCN(CC)CCCC(C)Nc1c2ccc(Cl)cc2nc2ccc(OC)cc12 (centres undefined),outcome,[1],inactive
same,AC50,[2],25.8 µM (active)
same,outcome,[3],inactive
same,AC50,[4],23.7 µM (active)
same,outcome,[5],inactive
same,outcome,[6],inactive
same,AC50,[7],35.1 µM (active)
CCCCCCCCCI,outcome,[1],inactive
same,outcome,[2],inactive
same,outcome,[3],inactive
same,outcome,[4],inactive
same,outcome,[5],inactive
same,outcome,[6],inactive
same,outcome,[7],inactive
c1ccc(OCc2ccc(CCCN3CCOCC3)cc2)cc1,outcome,[1],inactive
same,outcome,[2],inactive
same,outcome,[3],inactive
same,outcome,[4],inactive
same,outcome,[5],inactive
same,outcome,[6],inactive
same,outcome,[7],inactive
